Sampled rows, rich in hits. Any-hit rate of the full collection: about 3.4%.
ADAM17 inh = inhibitors of human ADAM17. P78536. recombinant ADAM17, EDANS/DABCYL FRET peptide cleavage. inhibition, % at 6.95 µM. 370,000 compounds, 0.83% hits;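 active means inhibition above the mean of compounds lying between control limits plus 3 SD, set per campaign, cut at about 8.5% in these data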;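 further: 0% = DMSO-only wells as the low control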
CendR NRP1 mod = alters CendR peptide binding to human NRP-1; O14786; FAM-RPARPAR peptide binding to NRP-1, fluorescence polarization; inhibition, % at 25 µM; 360,000 compounds, 0.85% hits;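 active means inhibition or corrected inhibition above about 18%, plus a signal ratio from 0.5 to 1.5, limit read from the data, passing the limit was not always enough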
KLK7 zymogen act = activators of human kallikrein-7 zymogen; P49862; purified proKLK7, EDANS-DABCYL substrate fluorescence; 100% is mature enzyme control, 0% vehicle; activation, % at 7 µM; 370,000 compounds, 0.9% hits; AID 652039;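 active means activation above the mean of all tested compounds plus 3 SD, computed per campaign excluding outliers beyond control limits, cut at about 13% in these data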
Target sequence (P49862 whole entry, looked up): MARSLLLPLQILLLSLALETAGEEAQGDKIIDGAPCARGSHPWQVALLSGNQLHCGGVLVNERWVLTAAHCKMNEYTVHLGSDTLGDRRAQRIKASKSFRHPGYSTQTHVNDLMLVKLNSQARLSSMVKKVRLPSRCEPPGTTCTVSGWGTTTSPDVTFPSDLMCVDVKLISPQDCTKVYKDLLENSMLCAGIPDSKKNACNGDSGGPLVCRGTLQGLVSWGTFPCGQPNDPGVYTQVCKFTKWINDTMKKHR
sPLA2-III inh = Inhibits HGIII-sPLA2 liposome hydrolysis, primary screen | Q9NZ20 | 370,000 compounds, 0.56% hits | QFRET BODIPY PC-A2 liposome hydrolysis, fluorescence | inhibition, % at 12.2 µM;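 active means inhibition above mean plus 3 SD of compounds lying within the high and low control bounds, cut at about 19% in these data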;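 further: 0% = median of test compound wells and 100% = no enzyme DMSO wells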
ADAM10 inh = inhibitors of human ADAM10; O14672; recombinant ADAM10, EDANS/DABCYL FRET peptide cleavage, 3 h; inhibition, % at 7 µM; 370,000 compounds, 0.62% hits; AID 720582;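 active means inhibition above a per-campaign cutoff equal to the mean of compounds falling between control-based bounds plus 3 SD, cut at about 20% in these data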;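 further: 0% = DMSO wells while the 100% control is not disclosed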
proKLK7 act conf = confirmation of human kallikrein-7 zymogen activators; shares compounds with KLK7 zymogen act; purified proKLK7, EDANS-DABCYL substrate fluorescence; scaled: vehicle 0, mature enzyme 100; activation, % at 7 µM; 3,200 compounds, 68% hits;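 active means activation, as change over the incubation, above the mean of all tested compounds plus 3 SD, cut at about 13% in these data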
EDANS interfere = optically interferes with EDANS-DABCYL signal, flagging KLK7 hits. activation, % at 7 µM. 3,200 compounds, 80% hits. shares compounds with KLK7 zymogen act. EDANS-DABCYL substrate fluorescence interference, no enzyme, 4 h; solvent 0%, active enzyme control 100%;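 active means activation above the all-compound mean plus 3 SD, ignoring values outside control-based bounds, cut at about 4.8% in these data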;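 further: value is the 4 h activation minus the activation read at time zero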
* = called active by the depositor; i = inactive; x = no result given.

SMILES	ADAM17 inh	CendR NRP1 mod	KLK7 zymogen act	sPLA2-III inh	ADAM10 inh	proKLK7 act conf	EDANS interfere
C#Cc1ccc(CN2CCC(C(=O)Nc3ccc(Oc4ccccc4)nc3)CC2)cc1	2	6	0	-23	0	x	x
CCN(CC(=O)NC(C)(C)C)C(=O)CN1c2cccc3cccc(c23)S1(=O)=O	-79	-1	15*	-5	-232	0	2
CCNc1nc2nc3ccc(C)cn3c(=O)c2cc1C(=O)NCC1CCCO1 (stereo not given)	i	-1	75*	8	i	69*	69*
O=c1c2cc(N3CCOCC3)ccc2[nH]c(=S)n1CCN1CCCC1	-69	-6	80*	0	-194	46*	54*
Cc1ccc(Cn2c(=O)n(Cc3ccc(C(=O)NCC4COC4)cc3)c(=O)c3ccccc32)cc1	0	x	1	-4	0	x	x
Nc1[nH]c(C(=O)c2ccc(Br)cc2)c(-c2ccc3ccccc3c2)c1C(=O)NCCc1c[nH]c2ccccc12	1	x	0	-10	-13	x	x
CCn1c(=O)c2cc(C(=O)N3CCN(C)CC3)sc2c2ccccc21	-139	2	28*	11	i	9	8.0*
CCCCOc1cccc(OCC(=O)Nc2nc3ccccc3[nH]2)c1	0	-13	0	9	1	x	x
Nc1cc2nn(-c3ccccc3)nc2cc1Cl	-182	-7	21*	-25	i	-50	-39
O=C(CC(=O)c1ccccc1)Nc1ccccn1	-107	8	21*	0	-247	2	2
Cc1oc2c(CN3CCCCC3)c(O)ccc2c(=O)c1-c1ccc(Cl)cc1	-399	-22	38*	3	i	28*	34*
Cc1occc1C(=O)Nc1ccccc1C(=O)O	-4	-1	-1	6	-1	x	x
O=c1[nH]c2cc3c(cc2cc1CN(Cc1nnnn1C1CCCC1)C1CCCC1)OCCO3	-224	-6	29*	2	i	-1	-2
CC(=O)N1CCCN(C(=O)Cn2cnc3ccccc3c2=O)CC1	-1	x	0	2	-4	x	x
COc1ccc(/C=C(/NC(=O)c2ccccc2)C(=O)N/N=C/c2sccc2C)cc1	2	0	24*	4	1	152*	122*
CCN(CC)S(=O)(=O)c1cccc(NC(=O)CNc2cccc(S(=O)(=O)N3CCCC3)c2)c1	7	-2	-1	-26	11	x	x
COCC#Cc1cnc2c(c1)C(=O)N([C@@H](C)CO)C[C@H](C)[C@H](CN(C)C(=O)c1ccc3c(c1)OCO3)O2	-5	x	0	1	-8	x	x
COc1ccc(-c2ccc(C#N)c(SCC(=O)NC3CC3)n2)cc1OC	-359	8	17*	9	i	4	2
CCOC(=O)c1ccc(C(=O)OCC)c(NC(=S)Nc2ccc([N+](=O)[O-])cc2OC)c1	-134	-3	13*	11	-480	12	6.9*
CCCCN1C(=O)c2cccc3cc(O)cc(c23)C1=O	-2	6	31*	-10	-3	48*	68*
N[C@H](C(=O)N[C@@H](Cc1ccccc1)C(=O)N1CCC2CCN(S(=O)(=O)c3ccccc3)CC21)c1ccccc1 (stereo not given in full)	-8	x	1	15	-14	x	x
Cc1cc(C)nc(NC(=O)c2ccc([N+](=O)[O-])o2)n1	-6	-5	133*	-1	-10	151*	146*
COc1ccc(NC(=O)CSc2nc(O)cc(=O)n2-c2ccccc2)cc1	8	-10	0	0	8	x	x
COc1ccc(C(=O)/C=C2\C(=O)Nc3ccc(Br)cc32)cc1	1	-10	1	16	11	x	x
Cc1ccc(-n2c(SC/C=C/c3ccccc3)nnc2-c2cccs2)cc1	8	x	0	-13	13	x	x
CCCCCCC/C=C(\C)[C@@H](O)[C@@H](C)C(=O)N1CCC[C@@H]1C(=O)O[C@H](C(=O)O[C@@H](C)C(=O)O)[C@@H](C)CC	-4	x	x	-58	-2	x	x
O=C(Nc1ccc(C(O)(C(F)(F)F)C(F)(F)F)cc1)c1c(F)cccc1F	2	x	x	-24	8	x	x

Screening results deposited in PubChem BioAssay by several laboratories.
